SARS PLP yeast – qHTS of Yeast-based Assay for SARS-CoV PLP; S. cerevisiae expressing SARS-CoV PLpro, growth rescue; Potency, µM (doses to about 32.9 µM), without a hit: top-dose activity, positive = growth rescue, most hits filed as activators; hit rate 0.19% among 330,000; AID 485353, 2010; also: potency is read from the fitted curve at half-maximal effect; 0% is about no effect; nearly all actives have a fitted effect of over 55% in size
Pf growth 96h – Primary qHTS for delayed death inhibitors of the malarial parasite plastid, 96 hour incubation; hit rate 6.9% among 320,000; AID 504834, 2011; P. falciparum luciferase reporter growth, 96 h; Potency, µM (highest dose often 28.7 µM), for the others: at the top dose activity change, negative = inhibition, actives largely listed as inhibitors; active = well fitted inhibition curve with a large enough effect; inconclusive = small, poorly fitted or top-dose-only effect, or another doubt; inactive = no such curve, though single readings can be large or run the other way; also: potency is read from the fitted curve at half-maximal effect; % is scaled to controls: 0 for no effect and ±100 for the full control effect
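Erythrocytes infected with luciferase-expressing P. falciparum were dispensed at 2% hematocrit and 0.05% parasitemia (final), then incubated with compounds 96 hours at 37 C in 5% CO2. Luminescence after detection reagent addition reported growth.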
Pf growth 48h – Primary qHTS for delayed death inhibitors of the malarial parasite plastid, 48 hour incubation; AID 504832, 2011; Potency, µM (highest dose often 28.7 µM), inactives show at the highest dose activity change, negative = inhibition, actives largely listed as inhibitors; hit rate 5.9% among 310,000; P. falciparum luciferase growth in erythrocytes, 48 h; active = well fitted inhibition curve with a large enough effect; inconclusive = small, poorly fitted or top-dose-only effect, or another doubt; inactive = no such curve, though single readings can be large or run the other way; also: potency is read from the fitted curve at half-maximal effect; % is scaled to controls: 0 for no effect and ±100 for the full control effect
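Luminescence readout; reporter = integrated firefly luciferase in P. falciparum. RBC culture at 2% hematocrit, 0.1% parasitemia final, 37 C/5% CO2; decreased signal taken as growth inhibition.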
Shiga toxin inh – A qHTS for Small Molecule Inhibitors of Shiga Toxin; Vero cells, Shiga toxin protein synthesis inhibition reporter; AID 2315, 2010; inhibition, % at 38.7 µM; hit rate 9.2% among 290,000; in the data active = inhibition mostly above about 28%, no sharp cut-off; inactive = mostly below about 43%; also: 0% is about no effect
NS1 function inh – qHTS Assay for Inhibitors of Influenza NS1 Protein Function. Potency, µM (titrated, usually from 46.1 µM), for inactives: at the highest dose activity, positive = more growth. AID 2326, 2010. hit rate 0.4% among 270,000; also: potency is read from the fitted curve at half-maximal effect; actives are rising curves; nearly all actives have a fitted effect of over 50% in size
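Growth recovery, yeast-based: influenza A NS1 expressed in S. cerevisiae causes slow growth, and suppressors are detected by OD600. The parent strain without NS1 is used as positive control.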
Cycloheximide cs – Cycloheximide Counterscreen for Small Molecule Inhibitors of Shiga Toxin; cell reporter, cycloheximide protein synthesis inhibition counterscreen; max response, %; hit rate 12% among 300,000; in the data active = max response mostly above about 13%, no sharp cut-off; inactive = mostly below about 14%; also: read at 38.3 µM for the half of the compounds with a filed dose; 0% is about no effect
* hit, by the source's call; [ ] = remark or other dose. The list is not random: actives were taken first. Their share in the collection is about 21%. Unless noted, calls follow the shape of the full dose curve.

Nc1nc(-c2ccccc2)cs1 was read as SARS PLP yeast 1.7%, Pf growth 96h 123.9%, Shiga toxin inh 35.4*, NS1 function inh -7.0% and Cycloheximide cs 28.8*.
Screening Clc1ccccc1-c1nc(N/N=C/c2cccnc2)c2ccccc2n1 returned SARS PLP yeast -17.4%, Pf growth 96h -63.5%, Pf growth 48h inconclusive, Shiga toxin inh -17.3, NS1 function inh inconclusive and Cycloheximide cs -5.4.
Screening O=C(NCc1cccs1)Nc1ccc2c(c1)OCO2 returned SARS PLP yeast -1.6%, Pf growth 96h -2.1%, Pf growth 48h 131.7%, Shiga toxin inh 68.7*, NS1 function inh -1.0% and Cycloheximide cs 39.8*.
For CC(=O)Nc1ccc(SCCN2CC[C@@H](C(C)(C)C)CCC2=O)cc1 the results were SARS PLP yeast -2.1%, Pf growth 96h inconclusive and Pf growth 48h inconclusive.
`O=C(NCC12CC3CC(CC(C3)C1)C2)c1nn2cccnc2c1Cl` gave SARS PLP yeast -11.2%, Pf growth 48h -26.3%, Shiga toxin inh -6.6, NS1 function inh -14.3% and Cycloheximide cs -1.4.
For C/C=C/C(=O)OCC(=O)Nc1nc2ccc(C)cc2s1 the results were SARS PLP yeast 12.1%, Pf growth 96h 10.4µM*, Shiga toxin inh -2.9, NS1 function inh 13.9% and Cycloheximide cs 7.2.
For COc1ccccc1-c1c(C(F)(F)F)oc2cc(OS(C)(=O)=O)ccc2c1=O the results were SARS PLP yeast 9.3%, Pf growth 96h inactive, Pf growth 48h 39.2%, Shiga toxin inh 39.1, NS1 function inh -5.8% and Cycloheximide cs 24.6*.
`COc1ccccc1NS(=O)(=O)c1cc(C(=O)NCCC(C)C)ccc1F` gave SARS PLP yeast 0.3%, Pf growth 96h -24.4%, Pf growth 48h -22.3%, Shiga toxin inh -6.2, NS1 function inh 5.4% and Cycloheximide cs -3.8.
Screening Cc1nnc(C)c2c(C)n(C(C)c3ccccc3)c(C)c12 (configuration not stated) returned SARS PLP yeast 12.0%, Pf growth 96h -8.4%, Pf growth 48h 8.28µM*, Shiga toxin inh -18.5, NS1 function inh -0.8% and Cycloheximide cs -1.2.
Screening Cc1csc(NC(=O)c2ccc(Cl)nc2)n1 returned SARS PLP yeast 0.1%, Pf growth 96h 101.8%, Shiga toxin inh 56.6*, NS1 function inh -4.8% and Cycloheximide cs 46.6*.
For Cc1ccc(NC(=O)c2ccc(=O)[nH]n2)cc1S(=O)(=O)Nc1ccc(SC(F)F)cc1 the results were SARS PLP yeast 2.6%.
Screening C[C@@H]1[C@@H](C)N1C[C@H](O)Cn1ccnc1[N+](=O)[O-] (some centres not stated) returned NS1 function inh 2.8%.
O=C(c1ccco1)N1N=C2CCCCCC2C1(O)C(F)(F)F (configuration not stated) was read as SARS PLP yeast -0.7%, Pf growth 96h 7.7%, Pf growth 48h 35.3%, Shiga toxin inh -4.3, NS1 function inh 1.9% and Cycloheximide cs -5.6.
`COC(=O)[C@@]1(Cc2ccc(OC)cc2)[C@H]2c3cc(C(=O)N(C)C)[nH]c3C[C@H]2CN1C(=O)c1ccccc1` gave SARS PLP yeast 17.2%, Pf growth 96h inconclusive, Pf growth 48h 4.65µM*, Shiga toxin inh -16.8, NS1 function inh -24.3% and Cycloheximide cs -3.4.
For COc1ccc(C(=O)CCC(=O)NCCc2c[nH]c3ccccc23)cc1OC the results were SARS PLP yeast 0.3%, Pf growth 96h inconclusive, Pf growth 48h inconclusive, Shiga toxin inh -11.7, NS1 function inh inconclusive and Cycloheximide cs -1.4.
Screening COCCNC(=S)N/N=C(\C)c1cc2ccccc2o1 returned SARS PLP yeast inconclusive, Pf growth 96h inconclusive, Pf growth 48h 24.6%, Shiga toxin inh 25.2*, NS1 function inh -7.4% and Cycloheximide cs 8.9.
CCCc1cc(C(=O)N2CCC(n3nccc3NC(=O)c3ccc(OC)cc3)CC2)no1 was read as SARS PLP yeast -8.1%, Pf growth 96h 20.0%, Pf growth 48h -9.5%, Shiga toxin inh 21.5*, NS1 function inh -1.5% and Cycloheximide cs 21.1*.
Cc1noc(C)c1S(=O)(=O)N1CCC(C(=O)N2CCN(c3ccccc3Cl)CC2)CC1 was read as SARS PLP yeast -0.9%, Pf growth 96h inconclusive, Pf growth 48h inconclusive, Shiga toxin inh -7.7, NS1 function inh inconclusive and Cycloheximide cs 1.6.
Screening CN(Cc1ccccc1)C(=O)c1nn2cccnc2c1Cl returned SARS PLP yeast -0.1%, Pf growth 96h inconclusive, Pf growth 48h 12.8%[5.75 µM], Shiga toxin inh -4.8 and Cycloheximide cs 2.1.
`Cc1cc(S(=O)(=O)NC2CCCCC2)ccc1-n1cnnn1` gave SARS PLP yeast 1.1%, Pf growth 96h -1.8%, Pf growth 48h -21.3%, Shiga toxin inh -10.3, NS1 function inh 2.4% and Cycloheximide cs 4.3.
For C=CCn1c(SCC2CCCCO2)nc2sc(CC)cc2c1=O (configuration not stated) the results were SARS PLP yeast -1.3%, Pf growth 96h inconclusive, Pf growth 48h inconclusive, Shiga toxin inh -4.7, NS1 function inh -4.5% and Cycloheximide cs -0.7.
`Cc1cccnc1NC(=O)CNC(=O)C12CC3CC(CC(C3)C1)C2` gave SARS PLP yeast -0.2%, Pf growth 96h 4.1% and Pf growth 48h 25.0%.
Screening Cc1ccc(NC(=S)N2CCCC2)cc1 returned SARS PLP yeast -0.2%, Pf growth 96h -7.0%, Pf growth 48h 39.7%, Shiga toxin inh 77.2*, NS1 function inh -1.0% and Cycloheximide cs 27.4*.
`Cc1onc(C(=O)Nc2ccccc2C(F)(F)F)c1[N+](=O)[O-]` gave SARS PLP yeast 2.1%, Pf growth 96h -4.5%, Pf growth 48h 22.7%, Shiga toxin inh -8.8, NS1 function inh 24.0% and Cycloheximide cs 38.0.
CCN(CC)c1ccc(/C=C/C(=O)c2cccnc2)cc1 was read as SARS PLP yeast 1.9%, Pf growth 96h inconclusive, Pf growth 48h 0.928µM*, Shiga toxin inh -3.9 and Cycloheximide cs -3.9.
`COc1ccc(-n2nc(C(=O)NCC(=O)N3CCN(C)CC3)c3ccccc3c2=O)cc1` gave SARS PLP yeast 0.6%, Pf growth 96h 7.6%, Pf growth 48h 4.5%, Shiga toxin inh -3.3, NS1 function inh -12.1% and Cycloheximide cs 2.4.
Screening CS(=O)(=O)c1ccc(Cl)c(NC(=O)CSc2nc3ccccc3c(=O)n2CCCN2CCOCC2)c1 returned SARS PLP yeast -10.0%, Pf growth 96h 7.38µM*, Pf growth 48h inconclusive, Shiga toxin inh -4.2, NS1 function inh -0.2% and Cycloheximide cs -2.6.

High-throughput results as filed in PubChem.
